# Experimental data published in PubChem BioAssay (Tox21).
# Values without a mark were called inactive. Results filed as inconclusive are left out. Entries that show only a call come without a potency. Activity calls are given as the source filed them. Unless noted, the call rests on the fitted dose curve; in most records, active means well fitted curve in the direction sought with a large enough effect in the repeat runs; inconclusive means weak or mixed curves; inactive means no such curve, though single readings can be large; an effect the other way counts as inactive or inconclusive.
# Assays:
# [1] = qHTS assay to identify small molecule agonists of the sonic hedgehog signaling (Shh) pathway (AID 1259368; calls by dose curve;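 further: NIH/3T3-derived 3T3Gli1-Luc cells carrying a stable Gli1-driven firefly luciferase reporter; series mostly up to about 92 µM; nearly all actives have a fitted effect of over 15% in size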)
# Method in brief: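 3T3Gli1-Luc (NIH/3T3 clone, stable Gli1-Luc); 4 hr pre-incubation, then cpd in DMSO 24 hr, 37 C/5% CO2; luciferase reagent 30 min RT; luminescence.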
# [2] = qHTS assay to identify small molecule antagonists of the sonic hedgehog signaling (Shh) pathway (AID 1259369; calls by dose curve; further: nearly all actives have a fitted effect of over 45% in size)
# Method in brief: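 3T3Gli1-Luc, conditioned-medium-stimulated, 24hr cpd, 37C/5% CO2; Gli1-driven firefly Luc luminescence after 30min RT with luciferase reagent. Cells plated 4hr before cpd.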
# [3] = molecular target: Estrogen receptor beta (Homo sapiens) (UniProt Q92731); test: qHTS assay to identify small molecule agonists of the estrogen receptor beta (ER-beta) signaling pathway (AID 1259377; active means well fitted activation curve with a large enough effect in the signal ratio in the repeat runs, not every such curve was filed as active; the % refers to the signal ratio)
# Method in brief: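 A UAS-controlled beta-lactamase reporter in ER-beta-UAS-bla HEK293T cells reports receptor activation. Compounds act for 16 hr at 37C in 2% charcoal-stripped serum, and a FRET substrate is read by fluorescence after 2 hours.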
# [4] = molecular target: Estrogen receptor beta (Homo sapiens) (UniProt Q92731); test: qHTS assay to identify small molecule antagonists of the estrogen receptor beta (ER-beta) signaling pathway (AID 1259378; active means well fitted inhibition curve with a large enough effect in the signal ratio in the repeat runs, not every such curve was filed as active; the % refers to the signal ratio)
# Method in brief: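 ER-beta-UAS-bla HEK293T (GripTite) cells in 2% charcoal-stripped FBS medium were preincubated 6 hr at 37C, dosed with compound, then stimulated with 1 nM E2 (final) for 16 hr; beta-lactamase reporter read by B/G FRET fluorescence after 2 hr substrate loading.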
# [5] = qHTS assay to identify small molecule agonists of the androgen receptor (AR) signaling pathway in the presence of an antagonist - cell viability counter screen (AID 1259379);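 further: MDA-kb2 human breast cancer cells carrying an MMTV luciferase reporter; series mostly up to about 92 µM; nearly all actives have a fitted effect of over 25% in size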
# Method in brief: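 Cells: MDA-kb2 (MMTV-luc, AR and GR elements), 3,000/well, 5 hr settle. Added: nilutamide 3.0uM final, then compounds (15 conc.). Incubation: 16 hr, 37C, no CO2. Read-out: CellTiter-Fluor, 1 hr, fluorescence.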
# [6] = qHTS assay to identify small molecule agonists of the estrogen receptor beta (ER-beta) signaling pathway - cell viability counter screen (AID 1259380); further: nearly all actives have a fitted effect of over 30% in size
# Method in brief: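 HEK293T ER-beta-UAS-bla; 2% CS-FBS; 6 hr pre-plate, 16 hr cpd at 37C/5% CO2; LiveBLAzer read first, then CellTiter-Glo 30 min RT, luminescence.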
# [7] = molecular target: Androgen receptor (Homo sapiens) (UniProt P10275); test: qHTS assay to identify small molecule agonists of the androgen receptor (AR) signaling pathway in the presence of an antagonist (AID 1259381; calls by dose curve; further: nearly all actives have a fitted effect of over 15% in size)
# Method in brief: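 MDA-kb2 cells, 3,000/well, rested 5hr at 37C/0% CO2 → nilutamide 3.0uM final or buffer → compounds, 15 conc. → 16hr at 37C → ONE-Glo, 30min RT → luminescence.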
# [8] = qHTS assay to identify small molecule antagonists of the estrogen receptor beta (ER-beta) signaling pathway - cell viability counter screen (AID 1259382); further: series mostly up to about 92 µM; nearly all actives have a fitted effect of over 55% in size
# Method in brief: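 Cells: ER-beta-UAS-bla HEK293T, 2,000/well, 2% CS-FBS, 6 hr settle. Cpd + E2 (1nM final), 16 hr, 37C/5% CO2. Bla FRET substrate 2 hr RT, then CellTiter-Glo 30 min RT, luminescence.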
# [9] = molecular target: Estrogen receptor (Homo sapiens) (UniProt P03372); test: qHTS assay to identify small molecule agonists of the estrogen receptor alpha (ER-alpha) signaling pathway in the presence of an antagonist (AID 1259383; calls by dose curve; further: top concentration of the series differs between compounds; nearly all actives have a fitted effect of over 15% in size)
# Method in brief: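 VM7Luc4E2, endog. ER-alpha + 4×ERE-luc; charcoal-stripped FBS, phenol red-free, 5 d; 24hr plating; +10.0nM ICI-182,780 (final); cpds 15 conc, 22hr, 37C/5% CO2; ONE-Glo luminescence.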
# [10] = qHTS assay to identify small molecule agonists or antagonists of the thyroid stimulating hormone receptor (TSHR) signaling pathway - wild type cell line counter screen (AID 1259384; calls by dose curve)
# Method in brief: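 Wild-type HEK293 cells were plated 18 h at 37 C/5% CO2, pin-dosed with compound plus Ro20-1724 medium, held 30 min at room temperature, then given cAMP-d2 and anti-cAMP-cryptate; fluorescence was read after 1 h. Fifteen concentrations, triplicate.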
# [11] = molecular target: Thyrotropin receptor (Homo sapiens) (UniProt P16473); test: qHTS assay to identify small molecule antagonists of the thyroid stimulating hormone receptor (TSHR) signaling pathway (AID 1259385; calls by dose curve; further: nearly all actives have a fitted effect of over 20% in size)
# Method in brief: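 TSHR-HEK293 cells were plated and held 18 h at 37C/5% CO2, then given compound plus Ro20-1724 and stimulated with TSH at 1.5 ng/mL final. After 30 min at room temperature, cAMP was detected with cAMP-d2/anti-cAMP-cryptate (1 h) by fluorescence.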
# [12] = qHTS assay to identify small molecule agonists of the estrogen receptor alpha (ER-alpha) signaling pathway in the presence of an antagonist - cell viability counter screen (AID 1259386);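 further: series mostly up to about 92 µM; cells exposed to compounds for 22 h at 37 °C before the viability read; nearly all actives have a fitted effect of over 30% in size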
# Method in brief: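 VM7Luc4E2, stripped-serum pre-culture 5 d; 24hr plating; +ICI-182,780 10.0nM final; cpds 15 conc, 22hr, 37C/5% CO2; CellTiter-Fluor added at 21hr, fluorescence 1hr later.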
# [13] = qHTS assay to identify small molecule antagonists of the progesterone receptor (PR) signaling pathway - cell viability counter screen (AID 1346798); further: series mostly up to about 92 µM; nearly all actives have a fitted effect of over 50% in size
# Method in brief: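 Same-well multiplex: after 16 hr at 37C with compound and R5020 stimulation, HEK293T cells carrying a UAS-bla reporter received LiveBLAzer substrate (2 hr RT), then CellTiter-Glo (30 min RT) for luminescent viability.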
# [14] = qHTS assay to identify small molecule agonists of the progesterone receptor (PR) signaling pathway - cell viability counter screen (AID 1346799; calls by dose curve; further: nearly all actives have a fitted effect of over 45% in size)
# Method in brief: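 Counter screen for cytotoxicity: compound-treated PR-UAS-bla HEK293T cells (16 hr, 37C, 5% CO2) were assayed with CellTiter-Glo, luminescence measured after 30 min at room temperature.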
# [15] = qHTS assay to identify small molecule antagonists of the TGF-beta/Smad signaling pathway - cell viability counter screen (AID 1346824); further: nearly all actives have a fitted effect of over 50% in size
# Method in brief: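 SBE-bla HEK 293T cells were plated overnight at 37 C, then given compounds in DMSO plus TGF-beta1 (added as 0.25 ng/mL solution) for 5 hr. After the bla read, CellTiter-Glo was added to the same wells and luminescence read after 30 min at room temperature.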
# [16] = qHTS assay to identify small molecule agonists of the TGF-beta/Smad signaling pathway - cell viability counter screen (AID 1346829); further: top concentration of the series differs between compounds; nearly all actives have a fitted effect of over 45% in size
# Method in brief: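 Luminescence from CellTiter-Glo, read after a 30 min room-temperature incubation, gives cell viability of SBE-bla HEK 293T cells treated 5 hr with compounds at 37 C.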
# [17] = molecular target: Thyrotropin-releasing hormone receptor (Homo sapiens) (UniProt P34981); test: qHTS assay to identify small molecule antagonists of the thyrotropin-releasing hormone receptor (TRHR) signaling pathway (AID 1346877; active means well fitted inhibition curve with a large enough effect in the repeat runs, not every such curve was filed as active; further: series mostly up to about 51 µM)
# Method in brief: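 Intracellular calcium fluorescence, read kinetically every second over 3 min, reports TRH-evoked signalling in HEK293 cells carrying TRHR. Test compounds were added 5 min ahead of a 1 nM TRH challenge.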
# [18] = molecular target: Progesterone receptor (Homo sapiens) (UniProt P06401); test: qHTS assay to identify small molecule agonists of the progesterone receptor (PR) signaling pathway (AID 1346784; calls by dose curve; further: nearly all actives have a fitted effect of over 30% in size; further: potency means the concentration at half of the fitted maximal effect)
# Method in brief: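 Agonist mode, quantitative HTS format in a HEK 293T line expressing a UAS-controlled beta-lactamase reporter; 16 hr compound exposure at 37C in 2% charcoal-stripped FBS, then LiveBLAzer B/G FRET fluorescence.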
# [19] = molecular target: Progesterone receptor (Homo sapiens) (UniProt P06401); test: qHTS assay to identify small molecule antagonists of the progesterone receptor (PR) signaling pathway (AID 1346795; active means well fitted inhibition curve with a large enough effect in the signal ratio in the repeat runs, not every such curve was filed as active; the % refers to the signal ratio)
# Method in brief: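 HEK293T PR-UAS-bla reporter cells in charcoal-stripped serum (2%) received compound after a 6 hr settling period, followed by R5020 agonist at 1 nM final; 16 hr incubation preceded the FRET substrate step and fluorescence measurement.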
# [20] = qHTS assay to identify small molecule agonists of the TGF-beta/Smad signaling pathway (AID 1346859; active means well fitted activation curve with a large enough effect in the signal ratio in the repeat runs, not every such curve was filed as active; the % refers to the signal ratio; further: series mostly up to about 77 µM)
# Method in brief: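 Smad-responsive beta-lactamase reporter cells (HEK 293T) received compounds from DMSO stocks after overnight attachment, were incubated 5 hr, then treated 2 hr with FRET substrate before dual-emission fluorescence measurement (405 nm excitation).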
# Androgen receptor (Homo sapiens), sequence (P10275 whole entry, looked up): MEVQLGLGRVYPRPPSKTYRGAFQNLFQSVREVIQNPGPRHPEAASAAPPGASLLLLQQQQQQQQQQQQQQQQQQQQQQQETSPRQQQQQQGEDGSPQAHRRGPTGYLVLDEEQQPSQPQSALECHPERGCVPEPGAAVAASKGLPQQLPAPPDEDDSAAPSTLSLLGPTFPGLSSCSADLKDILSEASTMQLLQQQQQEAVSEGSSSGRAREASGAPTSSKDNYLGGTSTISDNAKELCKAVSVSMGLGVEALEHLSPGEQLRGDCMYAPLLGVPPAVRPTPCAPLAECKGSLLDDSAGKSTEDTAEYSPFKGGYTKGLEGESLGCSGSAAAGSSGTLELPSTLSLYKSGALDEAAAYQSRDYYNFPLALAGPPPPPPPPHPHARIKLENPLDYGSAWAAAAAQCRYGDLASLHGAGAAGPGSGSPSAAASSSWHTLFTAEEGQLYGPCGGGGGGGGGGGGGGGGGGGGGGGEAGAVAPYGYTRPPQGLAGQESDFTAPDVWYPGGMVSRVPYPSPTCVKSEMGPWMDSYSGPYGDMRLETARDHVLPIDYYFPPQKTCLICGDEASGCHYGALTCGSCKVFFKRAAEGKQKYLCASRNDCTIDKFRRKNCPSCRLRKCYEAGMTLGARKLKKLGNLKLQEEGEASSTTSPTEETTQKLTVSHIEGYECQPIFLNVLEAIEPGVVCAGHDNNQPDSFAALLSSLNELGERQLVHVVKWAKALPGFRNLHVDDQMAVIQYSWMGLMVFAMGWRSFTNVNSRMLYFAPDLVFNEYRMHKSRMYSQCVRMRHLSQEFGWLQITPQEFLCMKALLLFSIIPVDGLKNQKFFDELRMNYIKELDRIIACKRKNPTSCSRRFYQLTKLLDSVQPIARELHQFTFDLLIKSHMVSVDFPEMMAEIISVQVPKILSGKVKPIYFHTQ
# Progesterone receptor (Homo sapiens), sequence (P06401 whole entry, looked up): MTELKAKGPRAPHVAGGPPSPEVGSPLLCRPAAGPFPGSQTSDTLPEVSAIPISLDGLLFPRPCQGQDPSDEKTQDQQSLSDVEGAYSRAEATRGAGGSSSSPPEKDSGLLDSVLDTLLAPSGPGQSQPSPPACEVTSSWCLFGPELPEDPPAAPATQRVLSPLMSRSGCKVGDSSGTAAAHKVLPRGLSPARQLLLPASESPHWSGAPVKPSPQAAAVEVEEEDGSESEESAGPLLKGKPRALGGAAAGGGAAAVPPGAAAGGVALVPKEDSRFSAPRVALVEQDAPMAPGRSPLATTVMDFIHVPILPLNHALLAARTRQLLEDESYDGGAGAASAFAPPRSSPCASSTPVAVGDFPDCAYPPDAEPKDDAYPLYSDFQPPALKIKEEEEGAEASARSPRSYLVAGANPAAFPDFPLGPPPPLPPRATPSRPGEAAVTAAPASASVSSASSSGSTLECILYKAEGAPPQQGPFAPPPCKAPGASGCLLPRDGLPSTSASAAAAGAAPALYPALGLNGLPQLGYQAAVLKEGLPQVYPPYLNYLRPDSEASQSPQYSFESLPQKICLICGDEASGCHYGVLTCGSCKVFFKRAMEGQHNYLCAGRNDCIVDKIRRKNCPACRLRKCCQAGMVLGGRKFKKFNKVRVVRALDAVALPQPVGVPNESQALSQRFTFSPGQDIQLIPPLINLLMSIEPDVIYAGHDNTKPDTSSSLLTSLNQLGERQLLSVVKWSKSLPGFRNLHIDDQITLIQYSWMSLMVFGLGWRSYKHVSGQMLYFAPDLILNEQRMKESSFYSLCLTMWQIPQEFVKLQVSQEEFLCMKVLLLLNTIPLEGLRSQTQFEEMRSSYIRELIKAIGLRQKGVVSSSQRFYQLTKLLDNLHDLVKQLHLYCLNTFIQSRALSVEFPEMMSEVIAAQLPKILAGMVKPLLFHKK
# Thyrotropin-releasing hormone receptor (Homo sapiens), sequence (P34981 whole entry, looked up): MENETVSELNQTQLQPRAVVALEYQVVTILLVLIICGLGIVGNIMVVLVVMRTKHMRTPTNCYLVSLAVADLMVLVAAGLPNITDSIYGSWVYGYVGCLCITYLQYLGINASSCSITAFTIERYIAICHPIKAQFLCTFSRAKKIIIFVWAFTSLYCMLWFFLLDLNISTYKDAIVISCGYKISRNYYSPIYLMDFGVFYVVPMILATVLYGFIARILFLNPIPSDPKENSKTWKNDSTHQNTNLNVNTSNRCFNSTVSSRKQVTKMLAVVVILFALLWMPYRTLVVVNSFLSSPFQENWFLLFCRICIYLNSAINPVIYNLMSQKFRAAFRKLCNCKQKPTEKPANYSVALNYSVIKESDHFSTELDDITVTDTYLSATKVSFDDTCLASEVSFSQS
# Thyrotropin receptor (Homo sapiens), sequence (P16473 whole entry, looked up): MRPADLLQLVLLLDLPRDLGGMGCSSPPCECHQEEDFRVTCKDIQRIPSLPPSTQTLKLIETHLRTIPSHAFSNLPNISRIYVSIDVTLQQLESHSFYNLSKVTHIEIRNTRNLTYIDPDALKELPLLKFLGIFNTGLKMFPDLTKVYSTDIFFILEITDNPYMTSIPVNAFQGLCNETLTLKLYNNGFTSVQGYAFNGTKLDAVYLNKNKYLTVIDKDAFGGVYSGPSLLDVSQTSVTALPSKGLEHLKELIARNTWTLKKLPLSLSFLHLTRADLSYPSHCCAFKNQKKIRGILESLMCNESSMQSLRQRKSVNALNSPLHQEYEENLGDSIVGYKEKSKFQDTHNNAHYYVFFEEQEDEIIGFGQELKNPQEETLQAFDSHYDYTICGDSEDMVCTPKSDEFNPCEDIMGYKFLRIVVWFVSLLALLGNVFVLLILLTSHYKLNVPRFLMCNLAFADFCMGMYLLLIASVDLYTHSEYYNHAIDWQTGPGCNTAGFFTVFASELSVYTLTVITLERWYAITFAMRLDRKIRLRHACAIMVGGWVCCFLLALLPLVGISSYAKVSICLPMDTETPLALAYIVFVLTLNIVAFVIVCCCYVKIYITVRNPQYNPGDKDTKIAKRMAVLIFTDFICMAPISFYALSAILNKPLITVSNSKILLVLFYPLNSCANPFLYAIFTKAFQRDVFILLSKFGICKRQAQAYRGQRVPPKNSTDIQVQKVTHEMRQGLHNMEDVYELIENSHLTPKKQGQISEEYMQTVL
# Estrogen receptor beta (Homo sapiens), sequence (Q92731 whole entry, looked up): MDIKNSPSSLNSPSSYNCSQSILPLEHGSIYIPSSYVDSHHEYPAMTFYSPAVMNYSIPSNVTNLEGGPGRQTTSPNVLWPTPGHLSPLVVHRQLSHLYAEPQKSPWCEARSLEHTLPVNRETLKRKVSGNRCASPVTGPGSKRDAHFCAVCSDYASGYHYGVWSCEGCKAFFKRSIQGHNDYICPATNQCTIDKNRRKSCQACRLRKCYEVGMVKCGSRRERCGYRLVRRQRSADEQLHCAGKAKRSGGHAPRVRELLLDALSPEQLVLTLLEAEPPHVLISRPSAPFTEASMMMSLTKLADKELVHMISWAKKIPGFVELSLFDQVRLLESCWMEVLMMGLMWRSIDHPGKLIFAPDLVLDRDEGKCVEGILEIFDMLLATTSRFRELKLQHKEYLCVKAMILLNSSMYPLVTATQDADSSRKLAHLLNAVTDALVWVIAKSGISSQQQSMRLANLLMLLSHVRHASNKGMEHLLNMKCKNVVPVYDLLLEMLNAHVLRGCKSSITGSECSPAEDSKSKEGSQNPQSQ
# Estrogen receptor (Homo sapiens), sequence (P03372 whole entry, looked up): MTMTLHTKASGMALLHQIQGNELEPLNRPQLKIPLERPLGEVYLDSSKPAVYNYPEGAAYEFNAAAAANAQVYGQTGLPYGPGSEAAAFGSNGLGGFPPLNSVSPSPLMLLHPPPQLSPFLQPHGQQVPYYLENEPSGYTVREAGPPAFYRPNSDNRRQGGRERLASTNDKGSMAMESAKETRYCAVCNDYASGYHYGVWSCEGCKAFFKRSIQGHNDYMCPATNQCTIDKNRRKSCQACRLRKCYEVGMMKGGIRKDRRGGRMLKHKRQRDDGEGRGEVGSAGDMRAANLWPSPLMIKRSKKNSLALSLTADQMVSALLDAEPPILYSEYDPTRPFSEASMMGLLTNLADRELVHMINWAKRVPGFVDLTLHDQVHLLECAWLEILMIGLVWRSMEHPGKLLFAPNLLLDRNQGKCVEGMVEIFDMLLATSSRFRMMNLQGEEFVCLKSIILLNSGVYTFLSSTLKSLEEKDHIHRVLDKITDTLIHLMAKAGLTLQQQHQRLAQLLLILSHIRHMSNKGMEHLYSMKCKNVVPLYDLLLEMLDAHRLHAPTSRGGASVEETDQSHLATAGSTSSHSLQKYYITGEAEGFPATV
smiles,measurement,setting,value
CCCOC(=O)c1ccc(C(=O)OCCC)nc1,Potency,[1],inactive
same,Potency,[2],inactive
same,Potency,[3],inactive
same,Potency,[4],inactive
same,Potency,[5],inactive
same,Potency,[6],inactive
same,Potency,[7],inactive
same,Potency,[8],inactive
same,Potency,[9],inactive
same,outcome,[10],inactive
same,Potency,[11],inactive
same,Potency,[12],inactive
same,Potency,[13],inactive
same,Potency,[14],inactive
same,outcome,[15],inactive
same,outcome,[16],inactive
same,outcome,[17],inactive
CCn1cc(C(=O)O)c(=O)c2cc(F)c(N3CCNCC3)nc21,Potency,[1],inactive
same,Potency,[2],inactive
same,Potency,[3],inactive
same,Potency,[4],inactive
same,Potency,[5],inactive
same,Potency,[6],inactive
same,Potency,[8],inactive
same,Potency,[9],inactive
same,outcome,[10],inactive
same,Potency,[11],inactive
same,Potency,[12],inactive
same,Potency,[18],inactive
same,Potency,[19],inactive
same,Potency,[13],inactive
same,Potency,[14],inactive
same,outcome,[15],inactive
same,outcome,[16],inactive
same,outcome,[20],inactive
CCOCCn1c(C2CCN(CCc3ccc(C(C)(C)C(=O)O)cc3)CC2)nc2ccccc21,Potency,[1],inactive
same,Potency,[2],inactive
same,Potency,[3],inactive
same,Potency,[4],inactive
same,Potency,[5],inactive
same,Potency,[6],inactive
same,Potency,[7],inactive
same,Potency,[8],inactive
same,Potency,[9],inactive
same,outcome,[10],inactive
same,Potency,[11],inactive
same,Potency,[12],inactive
same,Potency,[18],inactive
same,Potency,[19],inactive
same,Potency,[13],inactive
same,Potency,[14],inactive
same,outcome,[15],inactive
same,outcome,[16],inactive
same,outcome,[20],inactive
same,outcome,[17],inactive
CN1CCCN=C1/C=C/c1cccs1,Potency,[1],inactive
same,Potency,[2],inactive
same,Potency,[3],inactive
same,Potency,[4],inactive
same,Potency,[5],inactive
same,Potency,[6],inactive
same,Potency,[8],inactive
same,Potency,[9],inactive
same,outcome,[10],inactive
same,Potency,[11],inactive
same,Potency,[12],inactive
same,Potency,[18],inactive
same,Potency,[19],inactive
same,Potency,[13],inactive
same,Potency,[14],inactive
same,outcome,[15],inactive
same,outcome,[16],inactive
same,outcome,[20],inactive
OC/C(Br)=C(\Br)CO,Potency,[1],inactive
same,Potency,[2],inactive
same,Potency,[3],inactive
same,Potency,[4],inactive
same,Potency,[5],inactive
same,Potency,[6],inactive
same,Potency,[8],inactive
same,Potency,[9],inactive
same,outcome,[10],inactive
same,Potency,[12],inactive
same,Potency,[19],inactive
same,Potency,[13],inactive
same,Potency,[14],inactive
same,outcome,[15],inactive
same,outcome,[16],inactive
same,outcome,[20],inactive
same,outcome,[17],inactive
C=CCCCCCCCCCCCCCCCC,activity change,[1],"0.635% [at 8.39 µM, stronger effect = higher value]"
same,"activity change, negative = inhibition",[2],12.7% [at 8.39 µM]
same,activation,[3],-1.08% [at 8.39 µM]
same,"activity, negative = inhibition",[4],3.67% [at 8.39 µM]
same,"activity change, negative = cytotoxicity",[5],0.762% [at 8.39 µM]
same,"activity change, negative = cytotoxicity",[6],5.49% [at 8.39 µM]
same,"activity change, negative = cytotoxicity",[8],-0.694% [at 8.39 µM]
same,activation,[9],-0.131% [at 8.39 µM]
same,"activity change, negative = inhibition",[11],-0.238% [at 8.39 µM]
same,"activity change, negative = cytotoxicity",[12],-0.26% [at 8.39 µM]
same,Potency,[18],733 nM (active)
same,"activity change, negative = inhibition",[19],15.4% [at 8.39 µM]
same,"activity change, negative = cytotoxicity",[13],4.23% [at 8.39 µM]
same,"activity change, negative = cytotoxicity",[14],14.5% [at 8.39 µM]
same,"viability change, negative = cytotoxic",[15],2.26% [at 6.97 µM]
same,"activity change, negative = cytotoxicity",[16],3.28% [at 6.97 µM]
same,activation,[20],2.93% [at 6.97 µM]
COc1ccc(CCC(=O)c2c(O)cc(O[C@@H]3O[C@H](CO)[C@@H](O)[C@H](O)[C@H]3O[C@@H]3O[C@@H](C)[C@H](O)[C@@H](O)[C@H]3O)cc2O)cc1O,Potency,[1],inactive
same,Potency,[2],inactive
same,Potency,[3],inactive
same,Potency,[4],inactive
same,Potency,[5],inactive
same,Potency,[6],inactive
same,Potency,[7],inactive
same,Potency,[8],inactive
same,Potency,[9],inactive
same,Potency,[11],inactive
same,Potency,[12],inactive
same,Potency,[18],inactive
same,Potency,[19],inactive
same,Potency,[13],inactive
same,Potency,[14],inactive
same,outcome,[15],inactive
same,outcome,[16],inactive
same,outcome,[20],inactive
same,outcome,[17],inactive
